# ADAM17 inh: inhibitors of human ADAM17. recombinant ADAM17, EDANS/DABCYL FRET peptide cleavage. inhibition, % at 6.95 µM. 370,000 tested, 0.83% active. AID 720648;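 active = inhibition above the mean of compounds lying between control limits plus 3 SD, set per campaign, cut at about 8.5% in these data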
# PLCg1 inh: inhibitors of human phospholipase C gamma1; 370,000 tested, 0.84% active; AID 720700; purified PLC-gamma1, fluorogenic substrate, fluorescence; P19174; inhibition, % at 12.2 µM
# proKLK7 act: activators of human kallikrein-7 zymogen; purified proKLK7, EDANS-DABCYL substrate fluorescence; 100% is mature enzyme control, 0% vehicle; P49862; 370,000 tested, 0.9% active; AID 652039; activation, % at 7 µM;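 active = activation above the mean of all tested compounds plus 3 SD, computed per campaign excluding outliers beyond control limits, cut at about 13% in these data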
# ADAM10 inh: ADAM10 inhibition, QFRET primary screen; O14672; recombinant ADAM10, EDANS/DABCYL FRET peptide cleavage, 3 h; inhibition, % at 7 µM; 370,000 tested, 0.62% active;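 active = inhibition above a per-campaign cutoff equal to the mean of compounds falling between control-based bounds plus 3 SD, cut at about 20% in these data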
# PLC-beta3 inh: inhibitors of human phospholipase C beta3; Purified PLC-beta3, fluorogenic substrate, fluorescence; 370,000 tested, 0.18% active; AID 720704; inhibition, % at 12.2 µM; Q01970; in the data active = inhibition above about 11%
# Target sequence (Q01970 whole entry, looked up): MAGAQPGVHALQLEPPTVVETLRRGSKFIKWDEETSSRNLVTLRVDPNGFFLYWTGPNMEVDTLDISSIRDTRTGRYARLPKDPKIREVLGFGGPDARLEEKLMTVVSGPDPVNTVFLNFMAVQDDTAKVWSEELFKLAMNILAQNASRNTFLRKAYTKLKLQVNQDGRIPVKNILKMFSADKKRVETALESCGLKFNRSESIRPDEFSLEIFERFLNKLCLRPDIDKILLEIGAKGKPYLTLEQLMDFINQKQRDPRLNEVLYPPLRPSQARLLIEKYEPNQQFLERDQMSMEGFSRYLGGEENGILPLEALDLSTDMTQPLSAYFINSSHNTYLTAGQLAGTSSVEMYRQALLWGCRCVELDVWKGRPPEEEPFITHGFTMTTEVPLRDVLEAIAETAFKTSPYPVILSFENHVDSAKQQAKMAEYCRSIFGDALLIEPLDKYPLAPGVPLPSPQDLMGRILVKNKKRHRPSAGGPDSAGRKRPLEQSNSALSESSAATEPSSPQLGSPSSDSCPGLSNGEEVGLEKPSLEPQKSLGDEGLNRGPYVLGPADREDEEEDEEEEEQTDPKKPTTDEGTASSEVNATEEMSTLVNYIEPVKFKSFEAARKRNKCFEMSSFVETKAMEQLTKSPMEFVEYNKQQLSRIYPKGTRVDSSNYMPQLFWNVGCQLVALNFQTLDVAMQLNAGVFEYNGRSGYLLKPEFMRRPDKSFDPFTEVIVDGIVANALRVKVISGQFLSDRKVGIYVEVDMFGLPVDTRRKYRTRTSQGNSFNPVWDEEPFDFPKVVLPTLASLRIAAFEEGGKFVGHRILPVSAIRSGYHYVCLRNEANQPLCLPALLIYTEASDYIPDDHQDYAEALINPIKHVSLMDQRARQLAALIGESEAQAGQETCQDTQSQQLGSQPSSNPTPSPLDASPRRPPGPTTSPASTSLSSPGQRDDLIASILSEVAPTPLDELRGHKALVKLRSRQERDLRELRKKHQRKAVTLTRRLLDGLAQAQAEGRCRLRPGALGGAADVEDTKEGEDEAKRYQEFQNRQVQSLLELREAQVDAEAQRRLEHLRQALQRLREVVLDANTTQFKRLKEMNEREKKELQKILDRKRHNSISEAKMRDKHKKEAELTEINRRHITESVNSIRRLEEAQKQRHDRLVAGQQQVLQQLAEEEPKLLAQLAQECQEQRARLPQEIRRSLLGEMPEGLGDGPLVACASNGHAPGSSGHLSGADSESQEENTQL
# PLCg1 ctr: PLC-gamma1 inhibition, counter-screen for PLC-beta3 hits; purified PLC-gamma1, fluorogenic substrate, fluorescence; inhibition, % at 12.3 µM; shares compounds with PLCg1 inh; 3,300 tested, 3.1% active; AID 743258
# PLCb3 confirm: confirmation of human PLC-beta3 inhibitors. shares compounds with PLCg1 inh. purified PLC-beta3, fluorogenic substrate fluorescence. inhibition, % at 12.3 µM. 3,300 tested, 1% active. AID 743261; in the data active = inhibition above about 11%
# Hits are given with their value; n = inactive; x = no result shown. Only some compounds are listed: those with a hit (about 2.9% of all), similar ones and a draw of the others. Rule as the data show it, unless noted: active = inhibition above about 9.5%; inactive = the rest.
SMILES,ADAM17 inh,PLCg1 inh,proKLK7 act,ADAM10 inh,PLC-beta3 inh,PLCg1 ctr,PLCb3 confirm
COc1ccc(N2CC(C(=O)Nc3cccc(C)n3)CC2=O)cc1 (stereo not drawn),n,10,n,n,n,n,n
O=C(CSc1nc2c(c(C(F)(F)F)n1)CCc1ccccc1-2)NCc1ccc(F)cc1,n,13.2,n,n,12.9,n,n
COC(=O)c1c(N)sc2c1CC(C)(C)OC2,n,11,n,n,n,n,n
CCNc1nc(OC)nc(N2CCC(Cc3ccccc3)CC2)n1,n,n,n,n,11,n,n
COc1ccccc1CNC(=O)C1CCC(=O)N(CCCN2CCCC2=O)C1 (stereo not drawn),n,9.9,n,n,n,n,n
C[C@]12c3[nH]c4cc(-c5ccco5)ccc4c3CCN1C(=O)[C@@H](CC(=O)NCCC1=CCCCC1)C[C@@H]2C(=O)N1CCCCC1,n,n,n,n,n,x,x
CCCOc1ccc(Oc2cc(C)nc(SC)n2)nn1,n,n,n,n,13,n,n
C#CCOCCOCCOCCNc1nc(N2CCN(C(=O)[C@H](CCCN=C(N)N)n3cc(C(N)[C@@H](C)CC)nn3)CC2)nc(N2CCN(C(=O)[C@H](CC(N)=O)n3cc([C@@H](N)C(C)C)nn3)CC2)n1 (stereo partly drawn),n,n,n,n,14.0,n,n
CC(C)c1ccc(/C=N/NC(=O)c2nnn(-c3nonc3N)c2CN(C)C2CCCCC2)cc1,n,n,n,n,n,x,x
CCOC(=O)[C@]12CCCCC/C=C\1N(Cc1ccc(OC)cc1)C(=O)[C@H]2CC(=O)NCc1cccs1,n,9.5,n,n,n,n,n
COc1ccc(OCC(C)CN2CCC(C(O)(c3ccccc3)c3ccccc3)CC2)cc1 (stereo not drawn),n,n,n,n,n,x,x
O=C(Cc1cccs1)N/N=C\c1ccc(O)cc1,n,n,n,n,n,x,x
Cc1ccccc1NC(=O)N1CCCC(c2nc(-c3ccc(C(C)C)cc3)no2)C1 (stereo not drawn),n,10,n,n,n,n,n
CCC[C@H]1[C@@H](NCc2cccs2)CC[C@@]23CCCN2C(=O)CCC[C@@H]13,n,n,x,n,n,x,x
CN(N=Cc1ccccc1)C(=S)Nc1ccccc1,n,n,n,n,n,x,x
O=C1CCCC(O)=C1N=Nc1ccc(C(=O)O)cc1,n,12.8,n,n,n,n,n
C=CCC[C@@H](Cc1ccc(F)cc1)C(=O)OC[C@@H](Cc1c[nH]c2ccccc12)NC(=O)[C@H](CC=C)CC(=O)NCCO,n,n,n,n,11,n,n
CC1COCC(C)N1S(=O)(=O)c1ccc2c(c1)CCN2C(=O)C1CCC1 (stereo not drawn),n,n,n,n,n,x,x
Oc1c(C(c2ccc(Cl)cc2)N2CCCC2)cc(Cl)c2cccnc12 (stereo not drawn),n,n,n,n,n,x,x
CC(=O)Nc1ccc(C(=O)OCc2ccc(Cl)cc2)cc1,n,n,n,n,n,x,x
COc1cc(C=NN2CCN(C(c3ccccc3)c3ccccc3)CC2)cc(OC)c1OC(C)=O,n,n,n,n,n,x,x
CCOC(=O)C1=CCN(S(=O)(=O)c2cccc(Cl)c2)C1c1cccc(Cl)c1 (stereo not drawn),n,n,n,n,n,x,x
CCCNC(=O)c1cc(C2CCCCN2S(=O)(=O)c2ccc(OC)cc2)on1 (stereo not drawn),n,n,n,n,n,x,x
Nc1c2c(nc3ccccc13)CCCC2,n,n,n,n,n,x,x
CSc1ccccc1NC(=O)CO/N=C(\C)c1cc2ccccc2o1,n,n,n,n,n,x,x
SMILES,ADAM17 inh,PLCg1 inh,proKLK7 act,ADAM10 inh,PLC-beta3 inh,PLCg1 ctr,PLCb3 confirm
CN1C=CC(=C[N+](=O)[O-])N(C)C1=O,n,11.5,n,n,n,n,n
Cc1oc2c(cc(NS(=O)(=O)c3ccc(C(C)C)cc3)c3ccccc32)c1C(=O)O,n,n,n,n,n,x,x
CC(=O)OCCCN1c2ccccc2Nc2nnc(-c3ccccc3)cc21,n,n,n,n,14,n,n
CC(C)c1ccc(S(=O)(=O)N2CCN(C(=O)CCNS(=O)(=O)c3ccccc3F)CC2)cc1,n,17.7,n,n,n,n,n
CC(OC(=O)c1ccc2c(c1)OCO2)C(=O)NC1CCCCC1 (stereo not drawn),n,11,n,n,n,n,n
CC1(C(=O)NS(=O)(=O)c2ccccc2Cl)CCN1C(=O)Cc1ccccc1Cl (stereo not drawn),n,11.6,n,n,n,n,n
COC(=O)c1c(NC(=O)c2ccc(C(=O)c3ccccc3)cc2)sc2c1CC(C)(C)NC2(C)C,n,n,n,n,n,x,x

# High-throughput results (PubChem BioAssay)
